In ChEMBL document CHEMBL3988442, “University of Dundee, Small-Polar-MMV Screening Library” (2021):
About 960 (1.5%) of roughly 66,000 compounds showed an effect of 50% or more. Many of the other results were omitted from the sample, so strong results are more common in it than they were.

Test system: Trypanosoma brucei
Assay: Trypanosoma brucei 72 hour study
Assay type: functional, organism-based
Parameters: scale not given: in the data most compounds retested in dose-response had high values

## CC(=O)NC1CCCc2c1[nH]c1ccc(F)cc21 (centres undefined)
30 µM, 30.03 µM
  Percent Effect: -27.6%

## Fc1ccc2[nH]c3c(c2c1)CCN1C(c2ccncc2)N2CCC31CC2 (centres undefined)
30.3 µM, […]
  Percent Effect: 100.7%

## Fc1ccc2[nH]c3c(c2c1)CCN1C(c2ccccn2)N2CCC31CC2 (centres undefined)
30.3 µM, […]
  Percent Effect: 100.3%

## Fc1ccc2[nH]c(C3CCCN3CCc3ccccn3)nc2c1 (centres undefined)
30 µM, 30.03 µM
  Percent Effect: 22.71%

## O=C(N1CCC(OCc2ccccn2)CC1)C1(c2ccc(F)cc2)CC1
30 µM, 30.03 µM
  Percent Effect: -36.15%

## Cc1nc(Nc2ncccn2)cc(C2CCN(CC(C)C)C2)n1 (centres undefined)
30.3 µM, […]
  Percent Effect: 4.591%

## CN(CCCOc1ccccc1Cl)C(=O)CN1C[C@@H]2CC[C@H](CC1=O)N2
30.3 µM, […]
  Percent Effect: -75.76%

## COc1ccccc1-c1ncc(CN2C[C@@H](N(C)C)[C@H](C(C)C)C2)s1
30.3 µM, […]
  Percent Effect: 89.3%

## COc1ccccc1-c1ncc(CN2CCCC[C@H](N(C)C)C2)s1
30.3 µM, […]
  Percent Effect: 40.64%

## COc1ccccc1-c1ncc(CN2C[C@H](O)[C@@H](N3CCCC3)C2)s1
30.3 µM, […]
  Percent Effect: 20.14%

## COc1ccc(C2CCCN2C(=O)NCCCn2ccnc2)cc1 (centres undefined)
30.3 µM, […]
  Percent Effect: -18.05%

## CC(Nc1ncnc2c1CCNCC2)c1nc2c(s1)CCCC2 (centres undefined)
30 µM, 30.03 µM
  Percent Effect: 6.589%

## Cc1cc(C)n(CC(C)Nc2ncnc3c2CCNC3)n1 (centres undefined)
30 µM, 30.03 µM
  Percent Effect: -30.59%

## CC(Nc1ncnc2c1CCNC2)c1ccc2c(c1)CCCC2 (centres undefined)
30.3 µM, […]
  Percent Effect: 100.2%

## Cc1ccccc1C(CNc1ncnc2c1CCNC2)N(C)C (centres undefined)
30 µM, 30.03 µM
  Percent Effect: -30.9%

## CC(Nc1ncnc2c1CCNC2)c1ccc(C(C)(C)C)cc1 (centres undefined)
30.3 µM, […]
  Percent Effect: 90.36%

## CCCc1ccc(C(C)Nc2ncnc3c2CCNC3)cc1 (centres undefined)
30.3 µM, […]
  Percent Effect: 56.69%

## CCOc1ccc(C(C)Nc2ncnc3c2CCNC3)cc1OCC (centres undefined)
30.3 µM, […]
  Percent Effect: 2.402%

## Cc1ccccc1C(Nc1ncnc2c1CCNC2)c1ccccc1 (centres undefined)
30 µM, 30.03 µM
  Percent Effect: -12.11%

## CC(C)Nc1ncnc2c1CCNCC2
30.3 µM, […]
  Percent Effect: -40.35%

## CCNC(c1ccc(F)cc1)c1cccnc1 (centres undefined)
30 µM, 30.03 µM
  Percent Effect: -17.98%

## O=C(O)C(F)(F)F.O=C(c1cccs1)N1CC[C@@H](N2CCOCC2)[C@@H]1Cc1ccccc1
30 µM, 30.03 µM
  Percent Effect: 16.01%

## O=C(O)C(F)(F)F.O=C(O)[C@]12CCCN(CC3CCOC3)C[C@H]1CN(c1ncccn1)C2 (some centres undefined)
30.3 µM, […]
  Percent Effect: -92.21%

## Cc1cccc(C(=O)N2CCCN(CCCSCC#N)CC2)c1
30 µM, 30.03 µM
  Percent Effect: -25.24%

## O=C(O)C(F)(F)F.O=C(c1ccccc1)N1CCC[C@]2(C[C@@H](Oc3ncccc3F)CO2)C1
30 µM, 30.03 µM
  Percent Effect: -46.98%

## CC(C)CC(=O)NCCn1nc(C2CCNC2)c2cccnc21.Cl (centres undefined)
30.3 µM, […]
  Percent Effect: 2.604%

## CC(=O)N1N=C(c2ccco2)OC1C(=O)N(C)CCc1ccccc1 (centres undefined)
30.3 µM, […]
  Percent Effect: -0.7394%
10 mM, 10 mM as filed; unlikely as a test dose
  Percent Effect: -39.66%

## CC(=O)N1N=C(c2ccco2)OC1C(=O)NCC(C)C (centres undefined)
30.3 µM, […]
  Percent Effect: 15.99%
10 mM, 10 mM as filed; unlikely as a test dose
  Percent Effect: -43.02%

## CC(=O)N1N=C(c2ccco2)OC1C(=O)N(CC(C)C)CC(C)C (centres undefined)
30.3 µM, […]
  Percent Effect: 65.41%
10 mM, 10 mM as filed; unlikely as a test dose
  Percent Effect: -14.31%

## CCCc1nc(N2CCN(Cc3ccccn3)CC2)c2cnn(C)c2n1
30 µM, 30.03 µM
  Percent Effect: 36.81%

## CCCc1nc(N2CCCN(c3ncccn3)CC2)c2cnn(C)c2n1
30 µM, 30.03 µM
  Percent Effect: -12.92%

## CCCc1nc(N2CCCN(c3ccncc3)CC2)c2cnn(C)c2n1
30 µM, 30.03 µM
  Percent Effect: 59.27%

## CC(=O)N1CCC(n2nccc2-c2cnc(N)nc2)CC1
30.3 µM, […]
  Percent Effect: -9.866%

## Cn1ncc2c(N[C@H]3CC[C@@H](N)CC3)nc(C(C)(C)C)nc21
30.3 µM, […]
  Percent Effect: 99.86%

## Cn1ncc2c(NC3CCCN(C(=O)C4CC4)C3)nc(C(C)(C)C)nc21 (centres undefined)
30 µM, 30.03 µM
  Percent Effect: 43.28%

## Cn1ncc2c(N[C@H]3CCCC[C@@H]3O)nc(C(C)(C)C)nc21
30.3 µM, […]
  Percent Effect: -1.471%

## Cc1cccc(C(=O)N2C[C@@H]3CCN(c4cccnc4)C[C@@H]3C2)c1.O=C(O)C(F)(F)F
30 µM, 30.03 µM
  Percent Effect: 1.381%

## COCCN1C(=O)CC[C@@H]2[C@H]1CCN2Cc1cccc(C#N)c1.O=C(O)C(F)(F)F
30.3 µM, […]
  Percent Effect: -247.8%

## CCC(C)S(=O)(=O)N(Cc1ccco1)Cc1ccccc1O (centres undefined)
30 µM, 30.03 µM
  Percent Effect: -17.24%

## CCCN(Cc1ccccc1O)S(=O)(=O)N(C)CC
30 µM, 30.03 µM
  Percent Effect: -50.11%

## CCCN(Cc1ccccc1O)S(=O)(=O)C(C)CC (centres undefined)
30 µM, 30.03 µM
  Percent Effect: 101.6%

## Cl.Nc1ccc(-c2cnc(C3CCCN3)cn2)cn1 (centres undefined)
30.3 µM, […]
  Percent Effect: 19.85%

## Cc1ccc(N2CCc3sc(C(=O)N4CCOCC4)cc32)nn1
30.3 µM, […]
  Percent Effect: -27.02%

## Cc1ccc(N2CCc3sc(C(=O)NCCN4CCCC4)cc32)nn1
30.3 µM, […]
  Percent Effect: 54.03%

## O=C(NCCN1CCCC1)c1cc2c(s1)CCN2c1ncccn1
30.3 µM, […]
  Percent Effect: 35.85%

## Cc1cc(C(=O)N2CC[C@H]3[C@H](C[C@@H](CN4CCCC4)N3C)C2)c(C)o1.O=C(O)C(F)(F)F.O=C(O)C(F)(F)F
30.3 µM, […]
  Percent Effect: -13.25%
